Read-out in assay [1]: Transforming growth factor beta 1 (TGFb1), TGFB1 (gene 7040)
As to the kind of experiment: BSK_KF3CT_TGFb1: BioMAP Diversity Plus: KF3CT Assay for Transforming growth factor beta 1 (TGFb1) Biomarker Activity (AID 2283072). The conditions noted are these: primary human keratinocytes with fibroblasts; actives raise or lower the signal. The gist of the method:
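Primary human skin cells (keratinocytes, foreskin fibroblasts) were co-cultured, exposed to test chemical and sampled at 24 h. TGF-b1 levels were measured by ELISA and fitted bidirectionally relative to DMSO.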

Read-out in assay [2]: C-C motif chemokine 2 (Homo sapiens) (UniProt P13500)
As to the kind of experiment: BSK_KF3CT_MCP1: BioMAP Diversity Plus: KF3CT Assay for Monocyte Chemoattractant Protein 1 (MCP1/CCL2) Biomarker Activity (AID 2283073). The conditions noted are these: primary human keratinocytes with fibroblasts; actives raise or lower the signal. The gist of the method:
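Human keratinocyte plus foreskin fibroblast primary co-culture exposed to chemical for 24 h. MCP-1 levels measured by ELISA. Bidirectional curve fitting relative to DMSO negative control as baseline.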

Read-out in assay [3]: Matrix Metallopeptidase 9 (MMP9), MMP9 (gene 4318)
As to the kind of experiment: BSK_KF3CT_MMP9: BioMAP Diversity Plus: KF3CT Assay for Matrix Metallopeptidase 9 (MMP9) Biomarker Activity (AID 2283074).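 For AC50: MMP9 protein level quantified by ELISA in the co-culture.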 The conditions noted are these: primary human keratinocytes with fibroblasts; actives raise or lower the signal. In a few lines: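 Keratinocyte plus foreskin fibroblast human primary skin co-culture was dosed with chemical and MMP-9 was quantified by ELISA 24 h later. Bidirectional curve fitting used DMSO as negative control and activity baseline.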

Read-out in assay [4]: urokinase plasminogen activator (uPA), PLAU (gene 5328)
As to the kind of experiment: BSK_KF3CT_uPA: BioMAP Diversity Plus: KF3CT Assay for urokinase plasminogen activator (uPA) Biomarker Activity (AID 2283075). The conditions noted are these: primary human keratinocytes with fibroblasts; actives raise or lower the signal. The gist of the method: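 Human keratinocyte plus foreskin fibroblast primary co-culture exposed to chemical for 24 h. uPA levels were quantified by ELISA, and activity was fitted bidirectionally against a DMSO negative-control baseline.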

Read-out in assay [5]: CD40, CD40 (gene 958)
Put plainly: BSK_LPS_CD40: BioMAP Diversity Plus: LPS Assay for CD40 Biomarker Activity (AID 2283076). The conditions noted are these: primary human HUVEC with PBMC; actives raise or lower the signal. The gist of the method:
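Primary human umbilical vein endothelial cells co-cultured with peripheral blood mononuclear cells, LPS-stimulated, were dosed with chemical and read 24 h later. CD40 levels were measured by ELISA and fitted bidirectionally against DMSO as negative control and baseline.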

Read-out in assay [6]: E-selectin (Homo sapiens) (UniProt P16581)
Put plainly: BSK_LPS_Eselectin: BioMAP Diversity Plus: LPS Assay for Eselectin Biomarker Activity (AID 2283077). The conditions noted are these: primary human HUVEC with PBMC; actives raise or lower the signal. In a few lines: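 Human umbilical vein endothelial cells co-cultured with peripheral blood mononuclear cells under LPS stimulation; E-selectin measured by ELISA 24 h after chemical dosing. Activity fitted bidirectionally against DMSO as negative control and baseline.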

Read-out in assay [7]: Interleukin-8 (IL8), CXCL8 (gene 3576)
Put plainly: BSK_LPS_IL8: BioMAP Diversity Plus: LPS Assay for Interleukin-8 (IL8) Biomarker Activity (AID 2283078). The conditions noted are these: primary human HUVEC with PBMC; actives raise or lower the signal. The gist of the method: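 Human umbilical vein endothelial cells co-cultured with PBMC were stimulated with LPS; IL-8 levels were measured by ELISA 24 h after chemical dosing. Activity was fitted bidirectionally against DMSO as negative control and baseline.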

Assay [8] in a line: BSK_LPS_SRB: Viability Assessment in the BioMAP Diversity Plus: LPS Assay (AID 2283079).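 Note: total protein by sulforhodamine B absorbance as a cytotoxicity measure; measured one day after compound addition; fitted in both directions against DMSO so loss or gain of signal counts.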 As to conditions: primary human HUVEC with PBMC. In a few lines: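 Human umbilical vein endothelial cells co-cultured with PBMC (LPS system) were dosed for 24 h. Total protein was stained with 0.1% sulforhodamine B after 10% TCA fixation, read at 560 nm, and fitted bidirectionally against DMSO baseline.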

Read-out in assay [9]: Interleukin-1 alpha (IL1a), IL1A (gene 3552)
As to the kind of experiment: BSK_LPS_IL1a: BioMAP Diversity Plus: LPS Assay for Interleukin-1 alpha (IL1a) Biomarker Activity (AID 2283080). The conditions noted are these: primary human HUVEC with PBMC; actives raise or lower the signal. In a few lines: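 Human umbilical vein endothelial cells co-cultured with peripheral blood mononuclear cells were LPS-stimulated and exposed to test chemicals for 24 h. IL-1 alpha was quantified by ELISA, with bidirectional curve fitting against DMSO as the negative control and baseline.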

Read-out in assay [10]: Monocyte Chemoattractant Protein-1 (MCP1), CCL2 (gene 6347)
As to the kind of experiment: BSK_LPS_MCP1: BioMAP Diversity Plus: LPS Assay for Monocyte Chemoattractant Protein-1 (MCP1) Biomarker Activity (AID 2283081).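 For AC50: co-culture stimulated with LPS; secreted MCP-1 protein quantified by ELISA in culture supernatant.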 As to conditions: primary human HUVEC with PBMC; actives raise or lower the signal. In a few lines:
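HUVEC plus PBMC co-culture (human primary cells, LPS system) exposed to test chemical for 24 h; MCP-1 measured by ELISA. Bidirectional curve fitting against DMSO baseline; parallel SRB total-protein staining flags overt cytotoxicity.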

The nature of assay [11]: BSK_LPS_PGE2: BioMAP Diversity Plus: LPS Assay for Prostaglandin E2 (PGE2) Biomarker Activity (AID 2283082). The conditions noted are these: primary human HUVEC with PBMC; actives raise or lower the signal. In a few lines:
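LPS-activated HUVEC/PBMC co-culture; cmpd dosed, 24 h; PGE2 by ELISA; bidirectional fit vs DMSO; SRB (0.1%, TCA-fixed, 560 nm) in parallel plates for overt cytotox.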

Read-out in assay [12]: Macrophage colony-stimulating factor (MCSF), CSF1 (gene 1435)
As to the kind of experiment: BSK_LPS_MCSF: BioMAP Diversity Plus: LPS Assay for Macrophage colony-stimulating factor (MCSF) Biomarker Activity (AID 2283083). The conditions noted are these: primary human HUVEC with PBMC; actives raise or lower the signal. The gist of the method:
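Human umbilical vein endothelial cells co-cultured with peripheral blood mononuclear cells were exposed to compound for 24 h. M-CSF levels were measured by ELISA, and bidirectional curve fitting used DMSO as the negative control and baseline.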

Read-out in assay [13]: Tissue Factor, F3 (gene 2152)
As to the kind of experiment: BSK_LPS_TissueFactor: BioMAP Diversity Plus: LPS Assay for Tissue Factor Biomarker Activity (AID 2283084). The conditions noted are these: primary human HUVEC with PBMC; actives raise or lower the signal. In a few lines:
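Human umbilical vein endothelial cells co-cultured with peripheral blood mononuclear cells were dosed and stimulated with LPS. Cell-surface CD142 was quantified by ELISA at 24 h. Activity was fitted bidirectionally against DMSO baseline.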

Read-out in assay [14]: Tumor necrosis factor (Homo sapiens) (UniProt P01375)
Put plainly: BSK_LPS_TNFa: BioMAP Diversity Plus: LPS Assay for Tumour Necrosis Factor alpha (TNFa) Biomarker Activity (AID 2283085). As to conditions: primary human HUVEC with PBMC; actives raise or lower the signal. The gist of the method: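 Read-out is ELISA of TNFa in primary human endothelial cell–PBMC co-cultures at 24 h after compound. Activity in either direction was fitted against DMSO.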

Read-out in assay [15]: Vascular cell adhesion molecule 1 (VCAM1), VCAM1 (gene 7412)
Put plainly: BSK_LPS_VCAM1: BioMAP Diversity Plus: LPS Assay for Vascular cell adhesion molecule 1 (VCAM1) Biomarker Activity (AID 2283086). The conditions noted are these: primary human HUVEC with PBMC; actives raise or lower the signal. The gist of the method:
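HUVEC + PBMC co-culture, LPS system; compound 24 h; VCAM-1 by ELISA; bidirectional fit vs DMSO control; parallel SRB (0.1%, TCA-fixed, 560 nm) for cytotoxicity.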

Read-out in assay [16]: CD40, CD40 (gene 958)
Put plainly: BSK_SAg_CD40: BioMAP Diversity Plus: SAg Assay for CD40 Biomarker Activity (AID 2283088). The conditions noted are these: primary human HUVEC with PBMC; actives raise or lower the signal. The gist of the method:
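Human umbilical vein endothelial cells co-cultured with PBMC; CD40 levels measured by ELISA with fluorescence read-out 24 h after chemical dosing. Gain or loss of signal fitted bidirectionally against DMSO baseline.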

Read-out in another assay: CD69, CD69 (gene 969)
Put plainly: BSK_SAg_CD69: BioMAP Diversity Plus: SAg Assay for CD69 Biomarker Activity (AID 2283089).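 For AC50: cell surface CD69 protein quantified by ELISA with fluorescence detection.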 As to conditions: primary human HUVEC with PBMC; actives raise or lower the signal. The gist of the method: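 Endothelial/PBMC co-culture; chemical added; 24 h incubation; CD69 ELISA with fluorescence detection; bidirectional fit vs DMSO.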

Read-out in assay [17]: Monocyte Chemoattractant Protein-1 (MCP1), CCL2 (gene 6347)
Put plainly: BSK_SAg_MCP1: BioMAP Diversity Plus: SAg Assay for Monocyte Chemoattractant Protein-1 (MCP1) Biomarker Activity (AID 2283090). The conditions noted are these: primary human HUVEC with PBMC; actives raise or lower the signal. In a few lines: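 MCP-1 levels in the endothelial–PBMC SAg co-culture were quantified by ELISA at 24 h post-dosing; both increases and decreases versus DMSO scored. Cytotoxicity monitored by SRB total protein in parallel cultures.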

Read-out in assay [18]: E-selectin (Homo sapiens) (UniProt P16581)
As to the kind of experiment: BSK_SAg_Eselectin: BioMAP Diversity Plus: SAg Assay for Eselectin Biomarker Activity (AID 2283091). The conditions noted are these: primary human HUVEC with PBMC; actives raise or lower the signal. The gist of the method:
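HUVEC co-cultured with PBMC, compound dosed then read at 24 h; E-selectin measured by ELISA. Activity fitted bidirectionally against DMSO as negative control and baseline.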

Read-out in the next assay: CD38, CD38 (gene 952)
As to the kind of experiment: BSK_SAg_CD38: BioMAP Diversity Plus: SAg Assay for CD38 Biomarker Activity (AID 2283087). The conditions noted are these: primary human HUVEC with PBMC; actives raise or lower the signal. In a few lines:
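Human HUVEC plus PBMC co-culture stimulated with superantigen; CD38 measured by ELISA 24 h after chemical dosing. Fluorescence read-out, bidirectional fit against DMSO; cytotoxicity tracked in parallel by SRB and Alamar Blue.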

The source of these data is PubChem BioAssay (EPA / NIEHS).

Active and inactive are the calls of the source. Rule for the calls: active = hit-call score of the fitted dose curve at least 0.9, where 1 is the maximum; inactive = score below 0.9.

Sequence of Tumor necrosis factor (Homo sapiens) (P01375 whole entry, looked up): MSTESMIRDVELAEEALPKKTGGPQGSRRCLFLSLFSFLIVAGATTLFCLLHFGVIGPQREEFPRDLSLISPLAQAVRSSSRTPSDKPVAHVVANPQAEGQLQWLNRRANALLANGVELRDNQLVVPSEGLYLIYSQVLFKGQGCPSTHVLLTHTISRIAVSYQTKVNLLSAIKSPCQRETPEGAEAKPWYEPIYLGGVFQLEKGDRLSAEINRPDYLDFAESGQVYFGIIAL
Sequence of E-selectin (Homo sapiens) (P16581 whole entry, looked up): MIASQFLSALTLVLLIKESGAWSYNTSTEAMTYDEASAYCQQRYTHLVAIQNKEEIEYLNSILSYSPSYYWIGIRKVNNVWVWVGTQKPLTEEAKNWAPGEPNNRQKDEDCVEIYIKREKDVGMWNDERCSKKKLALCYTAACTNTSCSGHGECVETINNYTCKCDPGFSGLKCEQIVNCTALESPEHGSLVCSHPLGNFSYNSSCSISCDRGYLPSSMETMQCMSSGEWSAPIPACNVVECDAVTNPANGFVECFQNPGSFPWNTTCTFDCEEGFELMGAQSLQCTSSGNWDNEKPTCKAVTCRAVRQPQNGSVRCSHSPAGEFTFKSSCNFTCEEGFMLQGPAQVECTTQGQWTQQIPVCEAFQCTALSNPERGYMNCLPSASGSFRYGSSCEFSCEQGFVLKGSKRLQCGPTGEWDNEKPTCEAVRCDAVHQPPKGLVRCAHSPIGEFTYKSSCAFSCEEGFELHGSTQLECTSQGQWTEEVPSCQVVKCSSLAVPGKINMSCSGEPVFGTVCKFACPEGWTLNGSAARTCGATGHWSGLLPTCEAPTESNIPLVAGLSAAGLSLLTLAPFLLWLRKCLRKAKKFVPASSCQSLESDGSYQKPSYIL

As for `O=C1O[C@H]([C@@H](O)CO)C(O)=C1O`, the outcome in [1] was “inactive”; in assay [2], “inactive”; in assay [3] it was “inactive”; in assay [4], “inactive”; in the assay with CD40, CD40 (gene 958) [5] it was “inactive”; in assay [6] it was “inactive”. The result in assay [7], in assay [8], in assay [9], in [10], in assay [11] and in [12] was inactive. Moreover, the outcome in assay [13] is “inactive”; in assay [14], “inactive”; in assay [15], “inactive”; with CD40, CD40 (gene 958) [16], “inactive”; in the assay with CD69, CD69 (gene 969), “inactive”; in assay [17], “inactive”. For the same compound, the result in [18] was inactive.
Regarding `c1ccc(C[n+]2cccc3ccccc32)cc1`, the result in [1], in assay [2], in assay [3], in [4], in [6] and in assay [7] was inactive. Also, the result in assay [8], in assay [9], in assay [10], in assay [11], in [12] and in assay [13] was inactive. Also, the outcome in assay [14] is “inactive”; in assay [15], “inactive”; with CD40, CD40 (gene 958) [16] it was “inactive”; in the assay with CD69, CD69 (gene 969), “inactive”; in assay [17] it was “inactive”; in assay [18], “inactive”.
For orientation: AC50 means the concentration at which the activity in the assay is half-maximal. Turning to `NCc1cccc(C2CCN(C(=O)c3ccc(C#Cc4ccccc4F)o3)CC2)c1`, the AC50 in [1] is 10.4 µM (active); in assay [2], 20 µM (active); in assay [3], 11.3 µM (active); in assay [4], 11.1 µM (active); in assay [6], 35.6 µM (active); in [7], 25.8 µM (active). In addition, the AC50 is 15.3 µM (active) in assay [8]; 17.1 µM (active) in assay [9]; 16.1 µM (active) in assay [10]; 26 µM (active) in assay [12]; 28.2 µM (active) in assay [13]; 27.7 µM (active) in assay [14]. Besides, the concentration at half-maximal activity (AC50) was 24.6 µM (active) in assay [15]; 17.4 µM (active) in the assay with CD38, CD38 (gene 952); 15.3 µM (active) with CD40, CD40 (gene 958) [16]; 22.1 µM (active) in the assay with CD69, CD69 (gene 969); 28 µM (active) in assay [17]; 23.8 µM (active) in [18]. Also, the outcome in assay [11] was inactive.
